According to the supplement of paper PMC11219838:
Values without a mark were called inactive.

test system: Meloidogyne hapla J2; test: proportion of mobile M. hapla J2 relative to DMSO control (fraction of DMSO control); higher = more viable, less nematicidal, active = 0.7 or less; settings: 60 µM; 5 days; temperature: 20 °C
Experimental: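 DODA library (846 commercial 1,3,4- and 1,2,4-oxadiazole compounds plus commercial nematicide controls) screened at a single dose of 60 µM (0.6% DMSO) in 96-well plates, two biological replicates. Read-outs: C. elegans N2 L1 survival/reproduction score at day 6, 20 °C (0: 0-10 worms, 1: 11-20, 2: 21-50, 3: >50, 4: overgrown/starved). C. elegans daf-2 dauer, D. dipsaci and M. hapla J2 mobility at day 5, 20 °C, and P. penetrans mobility at day 5, 20 °C, each relative to DMSO controls. M. hapla egg hatching at day 12, 25 °C, relative to the mean of 8 DMSO wells on the same plate.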

Row | Structure (SMILES) | proportion of mobile M. hapla J2
1 | CNC(=O)O/N=C(\SC)C(=O)N(C)C [oxamyl] | 0.936
2 | O=C(NCCc1ncc(C(F)(F)F)cc1Cl)c1ccccc1C(F)(F)F [fluopyram] | 0.653 (active)
3 | CC(C)NC(=O)N1CC(=O)N(c2cc(Cl)cc(Cl)c2)C1=O [iprodione] | 1.03
4 | CC[C@H](C)[C@H]1O[C@]2(C=C[C@@H]1C)C[C@@H]1C[C@@H](C/C=C(\C)[C@@H](O[C@H]3C[C@H](OC)[C@@H](O[C@H]4C[C@H](OC)[C@@H](O)[C@H](C)O4)[C@H](C)O3)[C@@H](C)/C=C/C=C3\CO[C@@H]4[C@H](O)C(C)=C[C@@H](C(=O)O1)[C@]34O)O2.CO[C@H]1C[C@H](O[C@H]2[C@H](C)O[C@@H](O[C@@H]3/C(C)=C/C[C@@H]4C[C@@H](C[C@]5(C=C[C@H](C)[C@@H](C(C)C)O5)O4)OC(=O)[C@@H]4C=C(C)[C@@H](O)[C@H]5OC/C(=C\C=C\[C@@H]3C)[C@]54O)C[C@@H]2OC)O[C@@H](C)[C@@H]1O [abamectin] | 1.03
